Assay outcomes as filed in PubChem.
This is a sample that favours compounds with a hit; in the whole collection about 2.4% have one here.
FEN1 inh = human FEN1 inhibition. Recombinant FEN1 flap cleavage, fluorescence, 15 min. Potency, µM (top dose mostly 114 µM), inactives show top-dose activity change, negative = inhibition, most hits filed as inhibitors. actives 0.35% (n = 390,000). AID 588795; further: on the % scale 0 is the no-effect control and ±100 the full control effect; nearly all actives have a fitted effect of over 65% in size
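Enzyme 10 nM, 15 min RT preincubation with compound; start with substrate 50 nM final; reads at 0 and 15 min; qHTS titration, four-parameter Hill fit.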
Pol eta inh = inhibitors of human DNA polymerase eta; Q9Y253; recombinant Pol eta, fluorescent DNA replication assay; Potency, µM (titrated, usually from 114 µM), for the others: at the highest dose activity change, negative = inhibition, most hits filed as inhibitors; actives 1.2% (n = 390,000); further: on the % scale 0 is the no-effect control and ±100 the full control effect
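Fluorescent replication assay: 50 nM final substrate added after a 15 min room-temperature compound preincubation with 10 nM enzyme. Signal taken at 0 min and again at 10 min.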
POLI inh = DNA polymerase iota (human) inhibition. Q9UNA4. actives 1% (n = 390,000). Pol iota fluorescent replication assay, 10 min. Potency, µM (highest dose often 115 µM), for the others: top-dose activity, negative = inhibition, hits mostly inhibitors
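Pol iota at 10 nM preincubated 15 min with compounds at room temperature; reaction started with fluorescent substrate, 50 nM final. Fluorescence read kinetically at 0 and 10 min; buffer-only wells as negative control.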
Pol beta inh = DNA polymerase beta (human) inhibition; AID 485314; P06746; Potency, µM (doses to about 114 µM), for inactives: at the top dose activity change, negative = inhibition, most hits filed as inhibitors; Pol beta primer extension/strand displacement, fluorescence kinetic; actives 1.3% (n = 340,000); further: on the % scale 0 is the no-effect control and ±100 the full control effect
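Homogeneous kinetic assay of primer extension and strand displacement by 10 nM Pol beta, preincubated 15 min at room temperature with compound before 50 nM substrate (final) was added. Read at 0 and 10 min; four-parameter Hill fit.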
POLK inh = blocks human DNA polymerase kappa activity | Q9UBT6 | purified Pol kappa, fluorescent DNA synthesis assay, 10 min | Potency, µM (highest dose often 107 µM), for inactives: top-dose activity, negative = inhibition, usual class: inhibitors | actives 0.53% (n = 400,000) | AID 588579; further: on the % scale 0 is the no-effect control and ±100 the full control effect
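50 nM final substrate added after 15 min RT preincubation of 10 nM Pol kappa with compound; fluorescence read at 0 and 10 min.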
WRN helicase inh = blocks human WRN helicase | Q14191 | Potency, µM (highest dose often 114 µM), for inactives: at the top dose activity change, negative = inhibition, usual class: inhibitors | WRN helicase unwinding, fluorescent forked duplex, kinetic | actives 0.46% (n = 360,000); further: on the % scale 0 is the no-effect control and ±100 the full control effect; nearly all actives have a fitted effect of over 55% in size
Target sequence (Q14191 whole entry, looked up): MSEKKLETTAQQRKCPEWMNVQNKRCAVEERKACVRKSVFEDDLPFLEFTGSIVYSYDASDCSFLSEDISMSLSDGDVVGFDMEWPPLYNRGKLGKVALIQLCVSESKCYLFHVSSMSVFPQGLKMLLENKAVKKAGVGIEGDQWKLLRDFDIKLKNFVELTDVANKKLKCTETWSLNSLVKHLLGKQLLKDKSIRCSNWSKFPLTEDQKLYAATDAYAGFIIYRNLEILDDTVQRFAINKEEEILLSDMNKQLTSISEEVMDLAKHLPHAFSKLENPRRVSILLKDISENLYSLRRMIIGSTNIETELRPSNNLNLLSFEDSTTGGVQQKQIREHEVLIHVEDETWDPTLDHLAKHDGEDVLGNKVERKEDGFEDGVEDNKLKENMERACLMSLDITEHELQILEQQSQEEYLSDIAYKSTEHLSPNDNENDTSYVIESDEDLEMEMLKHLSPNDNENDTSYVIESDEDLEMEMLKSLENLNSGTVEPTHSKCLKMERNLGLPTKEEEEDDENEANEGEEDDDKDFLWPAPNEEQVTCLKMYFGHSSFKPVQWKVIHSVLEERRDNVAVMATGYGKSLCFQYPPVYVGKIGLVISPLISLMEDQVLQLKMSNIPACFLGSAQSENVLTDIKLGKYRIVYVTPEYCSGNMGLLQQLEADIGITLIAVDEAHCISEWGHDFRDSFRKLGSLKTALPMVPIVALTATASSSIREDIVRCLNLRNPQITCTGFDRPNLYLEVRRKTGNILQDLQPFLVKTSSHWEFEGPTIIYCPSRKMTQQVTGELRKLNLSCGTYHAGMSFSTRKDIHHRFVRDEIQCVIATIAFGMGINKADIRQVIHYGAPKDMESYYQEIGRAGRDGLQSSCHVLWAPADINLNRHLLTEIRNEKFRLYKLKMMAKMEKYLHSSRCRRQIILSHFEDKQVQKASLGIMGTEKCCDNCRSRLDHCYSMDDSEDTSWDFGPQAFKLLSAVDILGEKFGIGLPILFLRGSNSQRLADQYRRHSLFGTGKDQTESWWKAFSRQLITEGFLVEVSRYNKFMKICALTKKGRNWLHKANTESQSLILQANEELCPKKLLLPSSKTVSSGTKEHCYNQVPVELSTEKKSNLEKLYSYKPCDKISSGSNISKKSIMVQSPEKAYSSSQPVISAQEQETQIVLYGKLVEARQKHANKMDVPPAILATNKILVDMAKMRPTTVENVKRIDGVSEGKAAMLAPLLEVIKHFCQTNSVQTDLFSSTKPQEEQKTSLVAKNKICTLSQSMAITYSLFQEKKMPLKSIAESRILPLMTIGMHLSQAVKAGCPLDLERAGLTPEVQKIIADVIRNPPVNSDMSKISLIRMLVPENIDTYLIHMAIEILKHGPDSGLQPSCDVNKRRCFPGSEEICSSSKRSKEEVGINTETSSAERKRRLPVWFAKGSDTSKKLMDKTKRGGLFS
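WRN at 20 nM final was preincubated with compound for 15 min at room temperature; reaction started with 100 nM forked duplex oligonucleotide carrying fluorophore and quencher plus 2 mM ATP (final). Unwinding followed kinetically by red fluorescence (ex 525/em 598 nm).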
The depositor's hits bear a star; u = inconclusive; x = no result given; [ ] = dose if it differs, or a comment. The call rests on the fitted dose curve; in most records, active means well fitted curve in the direction sought with a large enough effect; inconclusive means small, poorly fitted or top-dose-only effect, or another doubt; inactive means no such curve, though single readings can be large; an effect the other way counts as inactive or inconclusive. Potency means the concentration at half of the fitted maximal effect.

SMILES | FEN1 inh | Pol eta inh | POLI inh | Pol beta inh | POLK inh | WRN helicase inh
Cc1ccsc1/C=N/n1c(-c2cc(-c3ccccc3)n[nH]2)n[nH]c1=S | -34.2% | u | u | 11.2µM* | u | -34.6%
CN(C)c1ccc(/C=C(\C#N)C(=O)NCc2ccco2)cc1 | x | x | x | 56.2µM* | x | x
COC(=O)c1ccccc1NC1=C/C(=N\S(=O)(=O)c2cccs2)c2ccccc2C1=O | 1.2% | -13.2% | 1.41µM* | -26.2% | -15.1% | -25.2%
CCc1nnc2n1N(C(C)=O)C(c1ccc(C(C)(C)C)cc1)=C(C(C)=O)S2 | -22.8% | -17.9% | 28.1% | -1.9% | -8.8%[60.1 µM] | x
Cc1cnc2ccc3ccccc3c2c1C | u | x | 25.6% | x | -0.3% | x
Cc1cccc(N2CCN(C(=O)c3cnn(-c4ccccc4Cl)c3C3CCN(C(=O)OC(C)(C)C)CC3)CC2C)c1 (stereo unspecified) | -12.9% | -19.7% | 27.3% | 1.1% | -14.9% | x
FC(F)(F)c1cc(CN2CCCC3(CCNCC3)C2)cc(C(F)(F)F)c1 | x | x | x | x | 0.7%[60.1 µM] | x
O=C1/C(=C/c2cccnc2)CCC/C1=C\c1cccnc1 | 2.0% | 22.4µM* | 44.7µM* | 0.0% | 3.9% | -10.8%[11.6 µM]
CCOc1ccc(-c2cc(C)n3nc(C(=O)Nc4cc(Cl)ccc4O)cc3n2)cc1 | -20.0% | u | 79.4µM* | 7.08µM* | -69.3% | x
Cc1ccc(C(=O)N/N=C\c2ccc(-c3ccc(Cl)c(Cl)c3)o2)cn1 | -21.3% | -30.3% | -18.9% | 20µM* | -19.6% | -33.1%
COc1ccc(-c2cnc3c(NC(C)=O)cc(-c4cccc(C(=O)NCCN(C)C)c4)cn23)cc1OC | x | x | x | x | x | 25.1µM*
Cc1ccnc(NC(=O)Nc2ccc3c(c2)N(C)C(=O)CS3)c1 | 0.8% | 4.3% | -3.8% | -0.9% | -16.3% | -30.9%[57.1 µM]
COC(=O)c1ccccc1NC(=O)CSc1nc(O)c(-c2ccccc2)c(=O)[nH]1 | 5.3% | u | 84.1% | u | -18.6% | -2.1%[11.6 µM]
N#CCC(=O)N1CC2(CC(c3cccc(NC(=O)COc4ccc(Cl)cc4)c3)=NO2)C[C@@H]1C(N)=O (stereo partly specified) | 7.4% | -4.9% | 9.1% | 2.2% | -12.3% | 7.3%
CC(/C=C1\SC(=S)N(CCCC(=O)Nc2ccc(C(=O)O)cc2)C1=O)=C\c1ccccc1 | -4.0% | 31.6µM* | u | u | -27.0% | -12.2%[11.6 µM]
Cc1ccc(-c2cn(-c3cccc(Cl)c3)c(S(=O)(=O)CC(=O)Nc3cccc(C)c3)n2)cc1 | -5.9% | -2.1% | 70.8µM* | 12.5% | -5.4% | x
Cc1c(Cl)cccc1NC(=O)CNc1cccc(S(=O)(=O)N(C)C)c1 | 2.2% | -11.3% | 10.8% | 79.4µM* | -5.9% | -4.6%
COC(=O)c1ccc2c(c1)N(CC(=O)Nc1ccc(C)cc1Cl)C(=O)c1ccccc1S2 | -3.6% | -11.1% | 38.7% | u | -1.3%[60.1 µM] | x
COc1ccc(CCNC(=O)Cn2c(=O)n(-c3ccc(OC)c(OC)c3)c(=O)c3ccccc32)cc1OC | -12.2% | -1.1% | u | 22.6% | 79.4µM* | x
C=CCOC(/C=C/c1ccccc1)C[Si](C)(C)C (stereo unspecified) | -6.1% | x | -27.6% | x | -10.0% | x
O=Cc1ccc(-c2ccccc2C(=O)O)o1 | -0.2% | 4.1% | 83.2% | u | -11.6% | -4.7%
Nc1nn2c(C(F)(F)F)cc(=O)[nH]c2c1N=Nc1cccc(F)c1 | -3.4% | -6.7% | 25.1% | 34.7% | -4.5% | 4.3%
O=C(Nc1nc(-c2ccco2)c(-c2ccco2)s1)c1ccc(F)cc1F | u | u | u | x | 50.1µM* | u
Cc1nnc(N2CCN(c3ccc(Cl)cc3)CC2)c2c1nnn2Cc1ccc(F)cc1 | -0.9% | -15.5% | 14.2% | 14.1% | 0.6% | x
